Some test systems named below: SK-MEL-2 melanoma; EKVX NSCLC; SN12C renal; UO-31 renal; TK-10 renal; ACHN renal; CAKI-1 renal; A498 renal; CCRF-CEM leukemia; MOLT-4 leukemia; SR leukemia; RPMI-8226 leukemia; OVCAR-8 ovarian; OVCAR-5 ovarian; OVCAR-4 ovarian; SK-OV-3 ovarian; IGROV1 ovarian; OVCAR-3 ovarian; HS 578T breast; NCI/ADR-RES ovarian.
Assay in all cases: NCI-60 one-dose screen, 48 h (100 = growth as untreated, 0 = no growth, -100 = all killed)
Details in all cases: 10 µM unless noted

This is part of a sample that, as a whole, favours compounds with a hit. Of some 83,000 tested, about 20% had one in any assay.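 48-hour exposure, single concentration, 96-well plates; percent growth endpoint where 0 means no net growth. Active: below 10.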 Unmarked numbers belong to inactive results. The source made the active and inactive calls.

The record followed here is PubChem BioAssay (NCI).

With `COc1ccc(C2=NN3C(C2)c2cc(Br)ccc2OC3c2ccncc2)cc1` (stereo not given), the growth was 97.5% in the assay on SK-MEL-2 melanoma; 83.6% in the assay with EKVX NSCLC; 83.3% in the assay with SN12C renal; 44.6% in the assay with UO-31 renal; 98.6% in the assay on TK-10 renal; 80.7% with ACHN renal. Further, the growth in the assay on CAKI-1 renal was 45.2%; in the assay on A498 renal, 95.6%; in the assay with CCRF-CEM leukemia, 70%; in the assay with MOLT-4 leukemia it was 68.5%; in the assay on SR leukemia, 64.2%; with RPMI-8226 leukemia, 77.8%. Also, the growth in the assay with OVCAR-8 ovarian is 82.6%; in the assay with OVCAR-5 ovarian, 88.4%; with OVCAR-4 ovarian, 78.9%; with SK-OV-3 ovarian it was 70.6%; in the assay with IGROV1 ovarian, 48.9%; with OVCAR-3 ovarian, 80.1%. Besides, the growth in the assay with HS 578T breast was 89.4%; with NCI/ADR-RES ovarian, 82%.
As to `CCOC(=O)c1c(NC(=S)Nc2ccc([N+](=O)[O-])cc2)sc2c1CCCCC2`, the growth in the assay with SK-MEL-2 melanoma is 66.6%; in the assay on EKVX NSCLC, 79.2%; in the assay with SN12C renal, 55.7%; in the assay with UO-31 renal, 76.2%; with TK-10 renal, 85.9%; with ACHN renal, 84.6%. Further, the growth with CAKI-1 renal is 79.1%; in the assay on A498 renal, 49.8%; in the assay on CCRF-CEM leukemia, 64%; in the assay on MOLT-4 leukemia, 72.9%; with SR leukemia, 61.7%; with RPMI-8226 leukemia, 46.7%. In addition, the growth in the assay with OVCAR-8 ovarian is 77.3%; in the assay on OVCAR-5 ovarian it was 93.7%; with OVCAR-4 ovarian it was 71.6%; in the assay with SK-OV-3 ovarian it was 66%; in the assay with IGROV1 ovarian, 89.7%; with OVCAR-3 ovarian, 65.1%. Moreover, the growth is 81.8% in the assay with HS 578T breast and 54% in the assay with NCI/ADR-RES ovarian.
In the case of `COc1ccc2c(c1)c(-c1nc(-c3cn(C)c4ccncc34)cs1)cn2C`, the growth was 112% with SK-MEL-2 melanoma; -36.7% (active) in the assay on EKVX NSCLC; 94.2% in the assay with SN12C renal; 71.2% in the assay with UO-31 renal; 79.7% with TK-10 renal; 95% in the assay on ACHN renal. Further, the growth with CAKI-1 renal is 75.6%; with A498 renal it was 90.9%; with CCRF-CEM leukemia, -27.9% (active); in the assay on MOLT-4 leukemia it was -31.1% (active); in the assay with SR leukemia, -26.1% (active); in the assay with RPMI-8226 leukemia, -48% (active). Also, the growth in the assay on OVCAR-8 ovarian is -3.91% (active); in the assay with OVCAR-5 ovarian, -16.7% (active); with OVCAR-4 ovarian, -3.39% (active); with SK-OV-3 ovarian, 119%; with IGROV1 ovarian, -2.51% (active); with OVCAR-3 ovarian it was -77.6% (active). Besides, the growth in the assay on HS 578T breast was 104%; in the assay with NCI/ADR-RES ovarian it was 10.2%.
For the compound `CCc1ccc(Cc2cnc(NC(=O)c3cc(C)oc3C)s2)cc1`, the growth with SK-MEL-2 melanoma was 59.4%; with EKVX NSCLC it was 39.6%; in the assay on SN12C renal it was 45.1%; in the assay on UO-31 renal it was 43.6%; in the assay on TK-10 renal, 60.1%; with ACHN renal, 48.7%. Further, the growth was 22.2% with CAKI-1 renal; 8.18% (active) in the assay on A498 renal; 28.5% in the assay on CCRF-CEM leukemia; 29.2% in the assay with MOLT-4 leukemia; 19.5% in the assay with SR leukemia; 51% with RPMI-8226 leukemia. The growth in the assay with OVCAR-8 ovarian was 52.9%; in the assay on OVCAR-5 ovarian, 55.2%; with OVCAR-4 ovarian, 54.7%; in the assay with SK-OV-3 ovarian, 52.8%; in the assay with IGROV1 ovarian, 43%; in the assay on OVCAR-3 ovarian, 16.7%. The growth in the assay on HS 578T breast is 23.6%; in the assay with NCI/ADR-RES ovarian it was 34.1%.
For the compound `O=C(c1ccc(F)cc1)C1CCN(CCn2c(=O)[nH]c3ccccc3c2=O)CC1`, the growth in the assay on SK-MEL-2 melanoma is 106%; in the assay on EKVX NSCLC it was 89.3%; in the assay on SN12C renal, 105%; in the assay with UO-31 renal it was 64.6%; with TK-10 renal it was 105%; in the assay on ACHN renal it was 94.8%. For the same compound, the growth in the assay with CAKI-1 renal was 84.2%; with A498 renal, 118%; in the assay on CCRF-CEM leukemia, 101%; in the assay on MOLT-4 leukemia, 95.5%; in the assay on SR leukemia, 99.9%; in the assay on RPMI-8226 leukemia, 104%. Moreover, the growth in the assay on OVCAR-8 ovarian is 103%; with OVCAR-5 ovarian, 99.9%; with OVCAR-4 ovarian, 109%; with SK-OV-3 ovarian, 102%; with IGROV1 ovarian, 111%; in the assay on OVCAR-3 ovarian, 96.9%. In addition, the growth in the assay on HS 578T breast is 108%; in the assay with NCI/ADR-RES ovarian it was 102%.
For the compound `COc1cccc(/C=C2\CCc3ccccc3C2=O)c1`, the growth in the assay on SK-MEL-2 melanoma was 82.9%; in the assay on EKVX NSCLC it was 87.9%; with SN12C renal, 84.6%; in the assay on UO-31 renal it was 72.5%; with TK-10 renal, 94.4%; in the assay on ACHN renal it was 95.7%. Moreover, the growth in the assay with CAKI-1 renal is 77.3%; in the assay on A498 renal, 95.2%; in the assay on CCRF-CEM leukemia, 37.7%; in the assay with MOLT-4 leukemia it was 71.6%; with SR leukemia it was 21%; in the assay with RPMI-8226 leukemia it was 6.5% (active). The growth in the assay with OVCAR-8 ovarian was 92.5%; in the assay on OVCAR-5 ovarian, 85.9%; in the assay with OVCAR-4 ovarian, 88.5%; in the assay with SK-OV-3 ovarian it was 86.5%; in the assay on IGROV1 ovarian it was 80.7%; in the assay with OVCAR-3 ovarian, 89.5%. The figures for the growth in the assay on HS 578T breast and in the assay on NCI/ADR-RES ovarian were 87.4% and 71.4%, respectively.
As for `CCOC(=O)C1=CCC(n2cc(F)c(=O)[nH]c2=O)O1` (stereo not given), the growth was 103% with SK-MEL-2 melanoma; 118% in the assay on EKVX NSCLC; 104% in the assay on SN12C renal; 87.8% in the assay with UO-31 renal; 110% in the assay with TK-10 renal; 103% with ACHN renal. Also, the growth was 102% in the assay with CAKI-1 renal; 99.9% in the assay on A498 renal; 97.4% with CCRF-CEM leukemia; 92.9% in the assay on MOLT-4 leukemia; 99.8% in the assay with SR leukemia; 105% in the assay with RPMI-8226 leukemia. The growth in the assay with OVCAR-8 ovarian was 97%; in the assay on OVCAR-5 ovarian it was 119%; in the assay on OVCAR-4 ovarian, 130%; in the assay with SK-OV-3 ovarian, 121%; with IGROV1 ovarian it was 126%; with OVCAR-3 ovarian, 92.5%. Moreover, the growth in the assay on HS 578T breast was 116%; in the assay on NCI/ADR-RES ovarian, 106%.
